Anthrax LF prot = inhibitors of Bacillus anthracis lethal factor protease; multiplex microsphere protease cleavage assay, LF; P15917; 360,000 compounds, 0.12% hits; inhibition, % at 10 µM; AID 588501
MazF activator = increases E. coli MazEF RNase cleavage of RNA; FAM/BHQ RNA-DNA oligo cleavage fluorescence, 5 h; activation, % at 20 µM; 350,000 compounds, 0.32% hits; in the data active means activation above about 50%
BoNT-A LC inh2 = inhibitors of Botulinum neurotoxin A light chain protease; multiplex microsphere protease substrate cleavage, flow cytometry; inhibition, % at 10 µM; 360,000 compounds, 0.17% hits; AID 588499
Autofluor counter = compound fluorescence in toxin protease inhibitor counterscreen | fluorescence intensity (no concentration beside the values) | 360,000 compounds, 3.1% hits | compound autofluorescence counterscreen, microsphere flow cytometry; hits give high values; in the data active means fluorescence intensity above about 16000; inconclusive means no clear call, values can overlap the other calls
BoNT F protease = BoNT F light chain protease inhibition; Multiplex microsphere protease cleavage assay, flow cytometry; inhibition, % at 10 µM; 360,000 compounds, 0.22% hits; AID 588497; in the data active means inhibition above about 35%, passing the limit was not always enough; inconclusive means no clear call, values can overlap the other calls
Numbers stand for hits; 0 = inactive; ? = inconclusive; - = no result given; + = active, no number. In the library only some 3.7% were active in any assay of this set; here they are far more common. Unless noted, no stated cut-off is given here; in the data, active means inhibition above about 30%; inconclusive means no clear call, values can overlap the other calls; inactive means below that.

SMILES	Anthrax LF prot	MazF activator	BoNT-A LC inh2	Autofluor counter	BoNT F protease
CN(CC(=O)Nc1ccc(F)cc1)C(=O)C1CCN(C(=O)Nc2ccccc2)CC1	0	0	0	0	0
CN(C)/C=c1\sc2c(C#N)cc(C(=O)c3ccc(Br)cc3)n2c1=O	0	+	0	0	0
COc1nnc(-c2ccc(N3CCOCC3)c(NC(=O)C3CCCCC3)c2)c2ccccc12	0	0	0	0	0
COc1ccc(-c2nnn(CC(=O)N(Cc3ccccc3Cl)C(C(=O)NCC3CCCO3)c3ccco3)n2)cc1 (stereo not drawn)	0	0	0	20046	0
OC(c1cccc(Cl)c1)c1nc(-c2csc3ccccc23)cs1 (stereo not drawn)	0	-	0	0	0
Cc1ccc(C(=O)NCc2ccccn2)cc1S(=O)(=O)N1CCOCC1	0	0	0	0	0
O=C(NC1CCCCC1)c1ccc(NS(=O)(=O)c2cccc3cccnc23)cc1	0	0	0	0	0
Cc1ccc(C(=O)NNC(=O)CSc2nnc(-c3ccncc3)n2C)cc1	0	0	0	16351	0
O=S1(=O)N=C(Oc2ccccc2)c2ccccc21	0	0	0	23213	0
O=C1CCCC2=C1C1(CCCCC1)N=C(Nc1nc3ccccc3s1)N2	0	0	0	16571	0
Cc1cc(NCC(=O)Nc2ccc(C)c(S(=O)(=O)N3CCOCC3)c2)ccc1Br	0	0	0	0	0
Cc1ccc(C)c(Cn2c(=O)n(CCCC(=O)NCc3ccco3)c(=O)c3sccc32)c1	0	0	0	0	0
CC(C)C1Cc2c(C#N)c(N)sc(=S)c2CO1 (stereo not drawn)	47	0	72	0	0
Cn1cc(/C=C2\SC(=S)N(NC(=O)c3ccccc3Cl)C2=O)c2ccccc21	0	0	0	0	0
c1ccc2c3c(cc(N4CCOCC4)c2c1)OC1(N2CCOCC2)CCCCC1O3 (stereo not drawn)	0	0	0	0	36.4
Nc1nnc(SCc2ccc(Cl)cc2)s1	0	0	0	0	0
CC12CN3CC(C)(CN(C1)C3c1ccccc1)C2O (stereo not drawn)	0	0	0	0	0
Cc1ccc(CSc2nncn2-c2ccccn2)cc1	0	0	0	0	0
Cc1ccc(C(=O)NC2CC(C)(C)NC(C)(C)C2)cc1Cl	0	0	0	0	?
O=C(OCc1ccc(Cl)cc1)c1ccccc1C(=O)c1ccccc1	0	0	0	17651	0
Cc1ccsc1CNn1cnnc1SCc1ccc(Cl)cc1	0	0	0	23748	0
COc1ccc(C(=O)NCC(c2ccccc2)N2CCCC2)cc1S(=O)(=O)N1CCOCC1 (stereo not drawn)	0	0	0	0	0
C/C(=C\c1ccccc1)CN1CCN(c2ccccc2)CC1	0	0	0	21899	0
COC(=O)c1nn(-c2ccc(OC)cc2)c(=O)cc1Oc1ccccc1	0	0	0	21753	0
Cc1ccc(C(=O)Cn2c(C)cc(C)c(C#N)c2=O)cc1	0	0	0	0	0
SMILES	Anthrax LF prot	MazF activator	BoNT-A LC inh2	Autofluor counter	BoNT F protease
Cc1cc(C(=O)N2CCN(C/C=C/c3ccccc3)CC2)no1	0	0	0	19463	0
Cc1ccc(OCC(=O)Nc2c3c(nn2C(C)(C)C)CS(=O)(=O)C3)cc1	0	0	0	0	0
O=C(Nc1ccc2c(c1)oc1ccccc12)c1cccnc1	0	0	0	0	0
C=CCN1C(=O)C(=Cc2ccc3c(c2)CCC3)SC1=S	0	0	0	0	0
C=CCOc1c(CNc2ccc(C(=O)O)cc2)cccc1OCC	0	0	?	19846	0
CCOc1ccc(NC(=O)CN(C2CCCCC2)S(C)(=O)=O)cc1	0	0	?	22520	0
COc1ccc(C2=Nn3c(nnc3-c3ccccn3)SC2)cc1OC	0	0	?	22882	0
COc1ccc(C(=O)N(Cc2ccccc2)Cc2cc3cc4c(cc3[nH]c2=O)OCCO4)cc1	0	0	0	22249	0
COc1ccc(C(=O)Nn2cnnc2)cc1	0	0	0	0	0
CN(C)CCNc1nc(-c2ccco2)c2c(c1C#N)CC(C)(C)OC2	0	0	0	24132	0
COc1ccc(S(=O)(=O)N2CC=C(c3ccccc3)CC2)cc1OC	0	0	0	0	0
CCCC(C)C(=O)Nc1ncc(S(=O)(=O)c2ccc([N+](=O)[O-])cc2)s1 (stereo not drawn)	0	0	0	?	0
COc1ccc(NC(C)=O)cc1NC(=O)CSc1nnc(-c2ccc(F)cc2)n1N	0	0	0	20810	0
Cc1cc(C)cc(N2C(=O)NC(=O)/C(=C\c3cc(C)n(C)c3C)C2=O)c1	0	92	0	0	0
O=C(Nc1ccc(-c2nc3ccccc3o2)cc1)c1ccc2c(c1)OCO2	0	0	0	16511	0
CNc1nc(-c2ccccc2)cc(C(F)(F)F)c1C#N	0	400.1	0	0	0
Cc1ccc(S(=O)(=O)c2nc(Nc3ccccc3N3CCOCC3)sc2Cl)cc1	0	0	0	16143	0
Cc1ccc(C(=O)NN2C(=O)/C(=C/c3cn(C)c4ccccc34)SC2=S)cc1	0	0	42.7	0	0
CCN1/C(=C/c2ccc3cc(C)cc(C)c3[n+]2CC)Sc2cc(C)ccc21	0	0	0	0	0
CC(C(=O)c1ccc(Br)cc1)[n+]1cccc2ccccc21 (stereo not drawn)	0	0	0	16961	?
CCOC(=O)/C(=N\Nc1cc(C(F)(F)F)ccc1Cl)N(CC)CC	0	0	0	20400	0
Cc1ccccc1OCC(=O)N/N=C1\CCOc2c(C)cccc21	0	0	0	20512	0
Cc1cc(=O)oc2cc(OCC3CC(c4ccc(Cl)cc4)=NO3)ccc12 (stereo not drawn)	0	0	0	22029	0
CCOc1ncccc1C(=O)Nc1nnc(C)s1	0	0	0	0	0
CC(C)CC(=O)c1c[nH]c(C(=O)NCCCn2ccnc2)c1	0	0	0	19657	0
SMILES	Anthrax LF prot	MazF activator	BoNT-A LC inh2	Autofluor counter	BoNT F protease
CC(=NNC(=S)N1CCCCC1)c1cccc(C)n1	0	0	0	0	0
CNC(=O)c1sc(-c2ccccc2)nc1C	0	0	0	0	0
COc1cc(C(=O)Nc2ccc(Br)cc2C(=O)c2cc(OC)c(OC)c(OC)c2)cc(OC)c1OC	0	0	0	24193	0
CCCCNC(=O)C1(C)CCCCN1Cc1ccc(OCc2ccccc2)cc1 (stereo not drawn)	0	-	0	0	0
O=C(COC(=O)CCS(=O)(=O)c1ccccc1)NC(=O)c1ccc(OC(F)F)cc1	0	0	0	0	0
O=c1[nH]c2cc3c(cc2cc1C(c1nnnn1Cc1ccccc1)N1CCCCCC1)OCCO3 (stereo not drawn)	0	0	0	17658	0
Cc1nn(-c2ccccc2)c(OC(=O)c2cccs2)c1S(=O)(=O)c1ccc([N+](=O)[O-])cc1	0	0	0	16331	0
Cc1cccc(C2=NN(c3ccc(Br)cc3)[C@@H](C(=O)N3CCOC3=O)[C@@H]2c2ccc(Cl)cc2)c1	0	129	0	0	0
Nc1c(C(=O)N2CCOCC2)sc2nc3c(cc12)CCCC3	0	0	0	0	0

Compound activity from PubChem BioAssay.
